Data taken from PubChem BioAssay (NCATS).
Records with an inconclusive call do not appear. The source made the active and inactive calls. Calls come from the whole dose curve; as a rule, active = well fitted curve in either direction with a large enough effect (not every such curve was filed as active); inconclusive = small, poorly fitted or top-dose-only effect, or another doubt; inactive = flat fitted curve, though single readings scatter.

Assay: Stat Signaling Pathway (AID 446);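 note: ME-180 cervical cancer cells given 40 pM IL-6 alongside compound; SIE-controlled beta-lactamase reporter measured as 460/530 nm FRET emission ratio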
Settings: ME-180 (cervical carcinoma) SIE beta-lactamase reporter, IL-6 stimulated, 5 h; at 17.2 µM (top of the series) unless noted
Outline: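 IL-6/STAT signaling read in ME-180 cells via an SIE beta-lactamase reporter. Stimulus was 40 pM IL-6 (its AC50) for 5 hrs, so both activation and inhibition register.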
% is set by controls: 0 for no effect and ±100 for the full control effect.

activity, negative = inhibition, inactive:
CCC1(C)Cc2c(sc(NC(=O)CCC(=O)O)c2C#N)CO1 (stereo not given) 9.62%
COc1ccc(/C(O)=C2/C(=O)C(=O)N(CCN3CCOCC3)C2c2ccccn2)cc1OC (stereo not given) -5.39%
CCCC(=O)Nc1sc2c(c1C#N)CCCC2 8.33%
c1nc(NC2CCCCC2)c2[nH]cnc2n1 -29.4%
COc1ccc(C(=O)c2oc3nc(C)cc(C)c3c2N)cc1 -8.18%
Cc1nn(C)cc1CNC(=O)c1ccc(Br)o1 6.82%
C=C(C)Cn1c(-c2ccc(OC)cc2)nc2ccccc21 5.37%
O=C1NC(c2cccs2)Nc2ccccc21 (stereo not given) -4.53%
CN(CCOC(=O)c1ccc2c(c1)OCCO2)Cc1ccccc1 -4.47%
CC(C(=O)N1CCCCC1)N1C(=O)c2ccccc2C1=O (stereo not given) 3.42%
COC(=O)c1nn2c(C(F)(F)F)cc(-c3ccc(Br)o3)nc2c1Br 0.255%
Cc1cccn2c(=O)c3cc(C#N)c(=N)n(Cc4ccncc4)c3nc12 -5.05%
NC(=O)c1ccccc1OCCOCCOCCOc1ccccc1C(N)=O -0.51%
CC(=O)Oc1ccc2c(C)cc(=O)[nH]c2c1 -3.86%
CC(C)C1C(C#N)=C(N)Oc2n[nH]c(C(C)(C)C)c21 (stereo not given) -18.4%
CC(=O)Nc1n[nH]c(S(=O)(=O)Cc2ccc(Cl)cc2Cl)n1 3.27%
C=CCn1c(-c2ccc(OC)c(OC)c2)n[nH]c1=S -10.7%
COC(=O)C1=C(C)N=C2SC(C)C(=O)N2C1c1cccc(F)c1 (stereo not given) -1.23%
O=C(NCCCNCc1ccccc1)/C(=N\O)c1ccccc1 4.93%
CC1(C)Cc2[nH]c(=S)c(C#N)cc2CO1 27.9%
CCC(NC(=O)Nc1ccc(O)cc1)(C(F)(F)F)C(F)(F)F -7.48%
CCOC(=O)COn1c(=O)c(-c2ccc(OC)c(OC)c2)[n+]([O-])c2ccccc21 4.19%
Cc1cc(=O)oc2cc(OCCSCCN3CCOCC3)ccc12 -0.537%
CC(=O)N=C(N)Sc1nc2ccccc2[nH]1 1.5%
CN(C1CCS(=O)(=O)C1)S(=O)(=O)c1cccc2nsnc12 (stereo not given) 1.43%
COc1ccc(NC(=O)c2c(C)cc(=O)oc2C)c(OC)c1 10.7%
Cn1c(=O)c2c(nc(N3CCN(Cc4ccccc4)CC3)n2CC(=O)c2ccccc2)n(C)c1=O 0.621%
CCN(CC)CCN1C(=O)C(=O)/C(=C(/O)c2ccc(OC(C)C)cc2)C1c1ccncc1 (stereo not given) -2.31%
COc1cccc(C(=O)N2CCN(Cc3ccccn3)CC2)c1OC 7.75%
CC1=CC=CN2CC(O)CN=C12 (stereo not given) 3.52%
CCC1=Nc2ccccc2NC2=C1C(=O)CCC2 -3.13%
O=S1CCCSC1c1cccnc1 (stereo not given) 2.7%
CC1(C)Cc2c(oc3ncn4ncnc4c23)CO1 7.25%
COC(=O)[C@@H](N)Cc1ccc(O)cc1 -6.81%
c1cncc(Oc2cccc(Oc3cccnc3)c2)c1 29.4%
CCOC(=O)CC(C#N)c1cn(C)c2ccccc12 (stereo not given) 3.49%
CCn1nnc(C(=O)O)c1C(=O)O 1.11%
Cc1cc2c(c(=O)n1Cc1cccnc1)C(c1ccccc1)C(C#N)=C(N)O2 (stereo not given) -17%
C=CCNc1nc(C)nc(OC)n1 4.41%
c1cncc(-c2nnc3sc(C4CCCCC4)nn23)c1 -1.41%
